Compounds with a hit are over-represented: about 5.1% of the library has one in this group of screens.
ANO1 activ – mouse TMEM16A channel activation, primary screen; Q8BHY3; HEK293 TMEM16A/YFP-H148Q/I152L, iodide quench fluorescence; active compounds read low; B-score at 10 µM; actives 0.3% (n = 340,000); AID 623877;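 active = fluorescence-ratio B-score plate-corrected deviation score at least 3 library SD below zero, with starting fluorescence score within 5 deviations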;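 also: channel opened by trigger with iodide after compound preincubation; score built on the fluorescence ratio of max minus min over baseline; more negative score means more quench and so TMEM16A activation or potentiation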
CRFBP-R2 agonist – agonists of human CRF-binding protein/CRF-R2 receptor complex | actives 0.46% (n = 350,000) | HEK293 CRF-R2/CRF-BP, calcium dye fluorescence (FLIPR); percent of saturating CRF peptide response | activation, % at 13.2 µM;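 active = activation of at least 50%, plus an integration ratio under a set limit after plate pattern correction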
CRFBP-R2 block – CRF-BP/CRF-R2 complex antagonism. HEK293 CRF-R2/CRF-BP, CRF-induced calcium fluorescence. inhibition, % at 11.8 µM. actives 0.59% (n = 350,000). AID 588475;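 active = inhibition of the ligand-induced calcium signal above about 50% at the single tested concentration, limit read from the data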
MPTP block – permeability transition pore inhibition; isolated mouse mitochondria, Ca2+ swelling absorbance, 30 min; inhibition, % at 10 µM; actives 1.4% (n = 360,000); AID 602449;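 active = inhibition of 50% or more, scaled per plate between neutral and stimulator controls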
TMEM16A inh – mouse TMEM16A channel inhibition, primary screen; Q8BHY3; HEK293 TMEM16A/YFP iodide influx fluorescence, ionomycin; normalized B-score (activity score, 25-100; higher = stronger inhibition) at 10 µM; actives 1.2% (n = 310,000);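 active = ratio plate-corrected score three or more library SD toward inhibition, starting fluorescence score within five deviations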;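 also: score derived from kinetic fluorescence span divided by baseline fluorescence per well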
NR3A LBD binder – NR3A (human) ligand-binding domain modulation. Tm shift relative to glycine control, % at 25 µM. AID 1259313. NR3A LBD differential scanning fluorimetry, Tm shift; 0% = protein alone, 100% = glycine-bound protein. actives 2.5% (n = 340,000);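 active = melting temperature shift of at least 10% of the positive control shift, at one fixed dose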
Numbers stand for hits; – = inactive; · = not tested or not shown.

SMILES | ANO1 activ | CRFBP-R2 agonist | CRFBP-R2 block | MPTP block | TMEM16A inh | NR3A LBD binder
Cn1c(O)c(C=Nc2ccc(N3CCOCC3)cc2)c(=O)n(C)c1=S | -4.83 | – | – | – | · | –
CC(C)N(C(=S)Nc1ccc(S(=O)(=O)N2CCOCC2)cc1)c1ccccc1 | · | – | – | – | · | –
NC(=S)n1[nH]c(-c2ccc([N+](=O)[O-])cc2)c(N=Nc2ccc(O)cc2)c1=O | – | – | – | – | – | 27.1
COc1cc(CCNC(=O)c2cnn3ccccc23)cc(OC)c1OC | – | – | – | – | – | 22
CCN(CC)c1ccc2cc(C(=O)Nc3ccccn3)c(=O)oc2c1 | – | 263 | – | – | – | –
CCCCOc1ccc(/C=C/C(=O)NCCc2nc3ccccc3[nH]2)cc1 | – | – | – | – | – | 11.9
O=C(COc1cc(Cl)ccc1Cl)N1CCNC1=O | – | – | 51 | – | · | –
Cc1ccc(N=Nc2ccc(O)cc2)c(Br)c1 | – | – | – | – | – | 13
CC1=Nc2ccccc2/C1=C\c1nc(-c2ccc(F)cc2)oc1O | – | – | – | – | – | 30
Cc1ccc(N2C(=O)C3C4C=CC(CNC(=S)Nc5cccc(Cl)c5)(O4)C3C2=O)cc1 (configuration not stated) | – | – | – | – | – | 20.3
N#Cc1c(-c2ccc(Br)cc2)cc(-c2cccnc2)nc1N | – | – | – | – | – | –
NS(=O)(=O)c1ccc(NC(=S)NCc2ccc(Cl)cc2)cc1 | – | – | – | – | – | –
O=C(Nc1ccc(Cl)c([N+](=O)[O-])c1)Nc1nc2ccccc2s1 | · | · | · | · | – | ·
Cc1ccc(OCCOC(=O)Cn2nc(C)c([N+](=O)[O-])c2C)cc1 | – | – | 54.3 | – | – | –
O=C(Cn1cc(C(=S)N2CCOCC2)c2ccccc21)N1CCOCC1 | – | – | – | – | – | –
COCCn1c(C)cc(C(=O)COC(=O)c2cccc(O)c2)c1C | – | – | – | – | – | –
Cc1ccccc1-c1nnc(SCc2ccc(F)cc2)o1 | – | – | – | – | – | 13
Cc1cc(C)c(NC(=O)COC(=O)C2=COCCO2)c(Cl)c1 | – | – | – | – | – | –
Cc1nnc(SC(C)C(=O)Nc2ncc(Cl)cc2Cl)n1Cc1ccccc1 (configuration not stated) | -20 | – | – | – | – | –
N#Cc1ccccc1OCC(=O)NC1CCCCCC1 | · | – | – | – | · | ·
CCS(=O)(=O)N1CCC(C(=O)Nc2cc(C)ccc2O)CC1 | – | – | – | – | – | –
CN(C)C(=O)c1ccc(NC(=O)COC(=O)Cn2cc(C(F)(F)F)ccc2=O)cc1 | – | – | – | – | · | –
CC(=O)Nc1ccc2c(c1)CCc1ccccc1-2 | – | – | – | – | – | 10
CN1CCN(c2nc(-c3ccc(Cl)cc3)cc(=O)[nH]2)CC1 | – | – | – | – | – | –
O=C(C1CCCC1)N1CCCC(Nc2ccc(F)cc2)C1 (configuration not stated) | – | 117 | – | – | – | –
CCOc1ccc(S(=O)(=O)Nc2cccc(OC)c2)cc1 | – | – | – | – | – | 11
Cc1ccc(-c2c(C)n([O-])c3c([n+]2=O)CCCC3)cc1 | – | – | – | – | – | –
C=CCC[C@@H](Cc1ccc(F)cc1)C(=O)OC[C@H](Cc1c[nH]c2ccccc12)NC(=O)[C@@H](CC=C)CC(=O)N[C@H](CO)Cc1ccccc1 | – | – | – | – | · | 14.5
Cc1ccc(S(=O)(=O)NCC(c2ccco2)N2CCc3ccccc3C2)cc1 (configuration not stated) | – | – | – | – | 25 | –

Compound activity from PubChem BioAssay.
